Source: PubChem BioAssay AID1851 (National Center for Advancing Translational Sciences (NCATS), 2009)
In all, about 16,000 compounds went through this assay and about 4,000 (25%) were called active. About 26% were inconclusive and are not listed. Calls come from the whole dose curve; as a rule, active = well fitted curve in the direction sought with a large enough effect; inconclusive = small, poorly fitted or top-dose-only effect, or effect the other way; inactive = no such curve, though single readings can be large or run the other way. The list is a sample of the results.

molecular target: Cytochrome P450 2C9 (Homo sapiens) (UniProt P11712); assay: Cytochrome panel assay with activity outcomes; conditions: recombinant CYP, pro-luciferin dealkylation, luminescence, p450-cyp2c9; series mostly up to 57.1 µM; activity, negative = inhibition: at the top concentration
Sequence (P11712 whole entry, looked up): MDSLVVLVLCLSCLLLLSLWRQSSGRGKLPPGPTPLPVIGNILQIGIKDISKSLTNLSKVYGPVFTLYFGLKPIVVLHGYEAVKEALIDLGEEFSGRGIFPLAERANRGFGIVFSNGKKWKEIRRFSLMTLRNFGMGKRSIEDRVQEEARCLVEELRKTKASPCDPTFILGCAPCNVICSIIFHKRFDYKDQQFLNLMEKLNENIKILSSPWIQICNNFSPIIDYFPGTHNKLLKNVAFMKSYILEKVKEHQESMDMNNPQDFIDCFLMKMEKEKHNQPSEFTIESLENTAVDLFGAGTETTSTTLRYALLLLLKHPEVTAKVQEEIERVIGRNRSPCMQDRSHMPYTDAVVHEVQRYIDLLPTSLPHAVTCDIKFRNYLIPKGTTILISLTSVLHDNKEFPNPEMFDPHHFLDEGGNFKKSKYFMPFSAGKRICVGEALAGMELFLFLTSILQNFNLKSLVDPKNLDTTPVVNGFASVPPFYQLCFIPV
% is set by controls: 0 for no effect and ±100 for the full control effect.

activity, negative = inhibition, inactive:
COc1ccc(Oc2nccc(-c3ccc(F)cc3)c2C#N)cc1 -16.3%
CCNc1ncc2ncc(=O)n(C[C@H]3CCCO3)c2n1 29.3%
COc1ccccc1-c1cc(-n2ccnc2)ncn1 -8.14% [at 2.29 µM]
Cc1ccc2c(c1)N(CC(=O)NC1CCCc3ccccc31)C(=O)CO2 (stereo not given) 12.5%
O=C(CSc1ncnc2nc[nH]c12)c1ccccc1 -26.2% [at 11.4 µM]
CCNc1ncc2nc(C)c(=O)n(C[C@H]3CCCO3)c2n1 12.2%
O=C(O)[C@H]([C@H]1NCCS1)N1Cc2ccccc2C1 1.08% [at 11.4 µM]
Cc1cc(C(=O)NCc2ccccc2)no1 -34.4%
O=C(O)C1CCC(=O)N(C2CC2)C1c1ccccc1 (stereo not given) 1.83%
Cc1cc(=Nc2ccc3c(c2)c(N)cc(C)[n+]3C)nc(N)n1C 13% [at 11.4 µM]
C[C@H](c1ccccc1)N1C(=O)[C@H]2[C@@H]3[C@H](O)[C@H](O)CC(=O)[C@H]3CC[C@H]2C1=O 20% [at 11.4 µM]
Cc1cc(O)c(C(C)C)cc1CN1CCCCC1 -3.21% [at 11.4 µM]
O=C(CSc1nc2ccc([N+](=O)[O-])cc2s1)c1ccc2ccccc2c1 -5.5% [at 11.4 µM]
Cc1ccc(S(=O)(=O)N[C@H]2COC(=O)C/C=C\[C@@H](C)[C@H](NS(=O)(=O)c3ccc(C)cc3)COC(=O)[C@H](C)NC(=O)C/C=C\[C@H]2C)cc1 15.4% [at 11.4 µM]
O=C(CSc1nnc(-c2ccc(Cl)cc2Cl)n1C1CCCCC1)NC1CCS(=O)(=O)C1 (stereo not given) -10.5%
Nc1nc(C(=O)O)c(N=Nc2ccccc2)c(=O)[nH]1 -0.919% [at 11.4 µM]
CC1=N[C@@](C)(COC(=O)[C@]2(C)N[C@](C)(CO)CO2)COC1=O 11% [at 11.4 µM]
COc1cccc([C@@H]2Oc3ccc(OC)cc3/C(=N/O[C@@H](C)c3cn([C@H]4COC[C@H]4O)nn3)[C@@H]2O)c1 -15.5% [at 11.4 µM]
CC(C)(C)NC(=O)CSc1nnc(Cc2ccc3c(c2)OCO3)n1C1CCCCC1 7.56%
Cc1ccc(NC(=O)c2sc3ccccc3c2Cl)nc1 -9.76%
CO[C@@H]1COC(=O)CCC[C@@H](C)[C@H](OC)COC(=O)[C@H](Cc2ccccc2)NC(=O)C/C=C\[C@H]1C -2.4% [at 11.4 µM]
Cc1cc(CSc2ccccc2)ccc1NC(=O)COc1ccccc1 -23.7%
C#C[C@]1(O)CC[C@@H]2[C@H]3CCc4cc(OC)ccc4[C@@H]3CC[C@@]21C -27.5% [at 25.6 µM]
CCOC(OCC)P(=O)(O)CCCNCc1ccc(Cl)c(Cl)c1 6.63%
C1CCN(CC[C@@H]2CCCCN2)CC1 12.5% [at 11.4 µM]
O=C(NNc1nc2ccccc2s1)C1CC1 -21.8%
CN(C)Cc1ccccc1-c1nccc(N(C)Cc2ccco2)n1 -2.53% [at 2.29 µM]
CCOC(=O)c1c(C)oc2c1c(C=NC1CCS(=O)(=O)C1)c(O)c1ccccc12 (stereo not given) -4.9%
COc1ccc(C2N(c3ccccn3)C(=O)C3CCCN32)c(OC)c1 (stereo not given) -21.3%
NCCSCCC(=O)O -9.49% [at 11.4 µM]
Br/C(=N\Nc1nn[nH]n1)c1ccncc1 -3.74% [at 11.4 µM]
CN1CCN(c2cc(-c3ccc(N(C)C)cc3)ncn2)CC1 14.3% [at 2.29 µM]
CCN1C(=O)[C@H]2[C@@H]3[C@H](O)C=CC(=O)[C@H]3CC[C@H]2C1=O 17.9% [at 11.4 µM]
Cn1cccc1C(=O)N1CCC2(CCCN(Cc3ccccc3)C2)CC1 -5.56%
C/C(CC(=O)NC1CCCC1)=N\NC(=O)Cc1cccs1 -10.1%
COCC(=O)N(C)c1nnc(-c2ccc([N+](=O)[O-])cc2)s1 -27.4%

AC50, inactive:
CCCC(=O)Nc1c(C)n[nH]c1C
O=C(CC(=O)NN=C1CCCC1)NCCc1ccccc1

AC50, active:
CN(C)S(=O)(=O)Oc1cccc(C(=O)Nc2ccccc2Cl)c1 5.01 µM
CCOc1nc(N2CCCCC2)nc(-n2cc(-c3ccccc3)nn2)n1 2.24 µM
Fc1ccc(CSc2nnc(-c3cc4c(s3)-c3ccccc3CC4)o2)cc1 3.16 µM
O=c1c(-c2cccc(F)c2)nc2cncnc2n1Cc1ccccc1Cl 7.94 µM
COc1cccc(Cn2c(=O)c(-c3ccc(F)cc3)nc3cnc(N4CCNCC4)nc32)c1 15.8 µM
Cc1ccc(NC(=O)/C(=C\c2ccc3c(c2)OCO3)NC(=O)c2ccco2)cc1 3.55 µM
CCN(CC)CCOc1ccc(Cc2ccccc2)cc1 15.8 µM
Cc1ccc(NS(=O)(=O)c2ccc(OCC(=O)Nc3cccc([N+](=O)[O-])c3)c(C)c2)cc1 1.26 µM
COc1ccc2c(c1)Cc1sc(NC(=O)c3ccco3)nc1-2 10 µM
COc1cccc(Cn2c(=O)c(-c3cccc(C#N)c3)nc3cnc(OC)nc32)c1 12.6 µM
Cc1ccc(-n2ccnc2SCC(=O)N(CC(C)C)C2CCS(=O)(=O)C2)c(C)c1 (stereo not given) 14.1 µM
O=c1cnc2cnc(Oc3cccc(Cl)c3)nc2n1Cc1ccc(F)cc1 7.94 µM
